In PubChem BioAssay (NCATS):
Inconclusive results are not listed. The list shows a part of the results. Activity calls are given as the source filed them. Unless noted, calls come from the whole dose curve; as a rule, active = well fitted curve in the direction sought with a large enough effect; inconclusive = small, poorly fitted or top-dose-only effect, or another doubt; inactive = no such curve, though single readings can be large; an effect the other way counts as inactive or inconclusive.

Experiments:
[1] = target: DNA polymerase kappa (Homo sapiens) (UniProt Q9UBT6); test: qHTS for Inhibitors of Polymerase Kappa: Confirmatory Assay for Cherry-picked Compounds (AID 720501); conditions: purified Pol-kappa, fluorescent strand-displacement substrate; note: potency is the fitted concentration of half-maximal effect
DNA polymerase kappa (Homo sapiens), sequence (Q9UBT6 whole entry, looked up): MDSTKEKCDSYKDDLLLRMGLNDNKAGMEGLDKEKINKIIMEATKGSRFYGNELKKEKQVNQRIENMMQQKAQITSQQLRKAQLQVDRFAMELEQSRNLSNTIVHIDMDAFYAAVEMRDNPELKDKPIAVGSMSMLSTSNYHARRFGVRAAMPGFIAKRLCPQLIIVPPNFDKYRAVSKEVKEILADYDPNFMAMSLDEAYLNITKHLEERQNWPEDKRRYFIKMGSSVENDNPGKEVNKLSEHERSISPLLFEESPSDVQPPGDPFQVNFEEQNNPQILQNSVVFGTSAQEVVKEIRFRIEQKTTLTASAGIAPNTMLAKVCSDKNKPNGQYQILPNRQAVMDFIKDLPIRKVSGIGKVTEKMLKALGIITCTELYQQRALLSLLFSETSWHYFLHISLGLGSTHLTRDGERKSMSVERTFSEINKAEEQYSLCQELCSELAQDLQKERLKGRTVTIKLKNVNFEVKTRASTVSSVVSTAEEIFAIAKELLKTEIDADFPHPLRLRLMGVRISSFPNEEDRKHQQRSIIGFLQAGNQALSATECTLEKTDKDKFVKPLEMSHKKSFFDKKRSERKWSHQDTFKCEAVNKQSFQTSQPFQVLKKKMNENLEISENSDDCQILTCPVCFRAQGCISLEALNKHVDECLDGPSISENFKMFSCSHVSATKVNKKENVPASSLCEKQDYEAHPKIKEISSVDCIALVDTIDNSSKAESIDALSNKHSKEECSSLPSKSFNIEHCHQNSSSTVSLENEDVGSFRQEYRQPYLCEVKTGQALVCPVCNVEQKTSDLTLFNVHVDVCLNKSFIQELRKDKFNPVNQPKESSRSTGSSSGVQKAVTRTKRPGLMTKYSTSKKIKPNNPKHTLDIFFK
In short: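 Human Pol-kappa, dispensed at 10 nM, was preincubated with compounds for 15 min at room temperature. Reactions were started with primer/template substrate (50 nM final) carrying a TAMRA reporter strand and BHQ-2-quenched template, and fluorescence (ex 525/em 598 nm) was read at 0 and 10 min.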

[2] = qHTS Assay for Identifying Gametocytocidal Compounds (AID 743244);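 note: % is set by controls: 0 for no effect and ±100 for the full control effect; actives lower the fluorescent signal which means gametocytes are killed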; conditions: P. falciparum 3D7 stage III-V gametocytes, alamarBlue, 72 h; max response: stronger effect = lower value
In short: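 P. falciparum 3D7 stage III–V gametocytes (20,000 cells/well) were exposed to compounds for 72 h at 37 °C, 5% CO2. AlamarBlue was then added for 24 h; decreased resorufin fluorescence (Ex 525/Em 598 nm) indicated loss of viability.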

[3] = qHTS assay for measurement of the activity of small molecule inhibitors on Zika virus induced Caspase-3 activity in human iPSC derived neural progenitor cells (hNPCs) (AID 1224857); note: % of control where 0% means no effect; nearly all actives have a fitted effect of over 65% in size
In short: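 hNPCs seeded 350 cells/well, cultured 16–20 h; compounds added 1 h before ZIKV (2 FFU/cell), 37 C 6 h. Caspase-Glo 3/7 luminescence after 30 min RT; % inhibition from induction scaled to uninfected (0%) and infected (100%) wells.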

[4] = qHTS assay for measurement of the activity of small molecule inhibitors on Zika virus induced Caspase-3 activity in human astrocytoma cells (AID 1224859);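 note: plate controls were ZIKV-infected untreated cells for no effect and uninfected cells for full effect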
In short: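 Luminescence read-out (Caspase-Glo 3/7, 30 min RT) of caspase activity in SNB-19 cells infected 6 h with ZIKV, 2 FFU/cell, after 1 h compound pretreatment; % inhibition from induction normalised to uninfected (0%) and infected (100%) wells.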

[5] = qHTS assay to identify small molecule inhibitors of chordoma cells - UCH-1 (AID 1259355); note: % is set by controls: 0 for no effect and ±100 for the full control effect; nearly all actives have a fitted effect of over 55% in size
In short: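 Luminescent ATP read-out (CellTiter-Glo, 30min at room temperature) measured viability of UCH-1 cells exposed for 48hr to test drugs at 15 concentrations, co-dosed with a five-agent combination of auranofin, camptothecin, doxorubicin, rubitecan and topotecan.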

[6] = qHTS profiling of the MIPE4 collection as inhibitors of Plasmodium falciparum (3D7) proliferation (AID 743344; call rule not given here;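 note: scaled between DMSO vehicle wells and 0.29 µM artemisinin as full inhibition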); conditions: P. falciparum 3D7 in erythrocytes, SYBR Green DNA fluorescence, 72 h; at 9.64 µM (top of the series) unless noted
In short: (§1)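 Erythrocytes infected with P. falciparum (0.3% parasitemia, 2.5% hematocrit) incubated with compounds 72 h at 37 C, 5% CO2. Lysis with saponin/Triton buffer containing SYBR Green I, overnight at room temperature in the dark; DNA fluorescence (485/535 nm) normalised to 0.29 uM artemisinin and DMSO.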

[7] = qHTS profiling of the MIPE4 collection as inhibitors of Plasmodium falciparum (DD2) proliferation (AID 743345; call rule not given here); conditions: P. falciparum Dd2 in erythrocytes, SYBR Green DNA, 72 h; at 9.64 µM (top of the series) unless noted
In short: as §1

[8] = qHTS profiling of the MIPE4 collection as inhibitors of Plasmodium falciparum (DD2) proliferation (Rep 2) (AID 743346; call rule not given here); conditions: P. falciparum Dd2 in erythrocytes, SYBR Green DNA, 72 h; at 9.64 µM (top of the series) unless noted
In short: as §1

[9] = qHTS profiling of the MIPE4 collection as inhibitors of Plasmodium falciparum (HB3) proliferation (AID 743347; call rule not given here;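 note: plate controls were DMSO vehicle wells for no effect and artemisinin wells for full effect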); conditions: P. falciparum HB3 in erythrocytes, SYBR Green DNA, 72 h; at 9.64 µM (top of the series) unless noted
In short: as §1

[10] = qHTS assay to identify small molecule inhibitors of chordoma cells - UCH-2 (AID 1259356); note: % is set by controls: 0 for no effect and ±100 for the full control effect
[11] = target: Peroxisome proliferator-activated receptor alpha (Homo sapiens) (UniProt Q07869); test: qHTS assay for small molecule agonists of the peroxisome proliferator-activated receptor alpha (PPARalpha) signaling pathway (AID 651778); conditions: PathHunter PPARalpha complementation, chemiluminescence, 6 h; stronger effect = higher value; note: % of control where 0% means no effect
Peroxisome proliferator-activated receptor alpha (Homo sapiens), sequence (Q07869 whole entry, looked up): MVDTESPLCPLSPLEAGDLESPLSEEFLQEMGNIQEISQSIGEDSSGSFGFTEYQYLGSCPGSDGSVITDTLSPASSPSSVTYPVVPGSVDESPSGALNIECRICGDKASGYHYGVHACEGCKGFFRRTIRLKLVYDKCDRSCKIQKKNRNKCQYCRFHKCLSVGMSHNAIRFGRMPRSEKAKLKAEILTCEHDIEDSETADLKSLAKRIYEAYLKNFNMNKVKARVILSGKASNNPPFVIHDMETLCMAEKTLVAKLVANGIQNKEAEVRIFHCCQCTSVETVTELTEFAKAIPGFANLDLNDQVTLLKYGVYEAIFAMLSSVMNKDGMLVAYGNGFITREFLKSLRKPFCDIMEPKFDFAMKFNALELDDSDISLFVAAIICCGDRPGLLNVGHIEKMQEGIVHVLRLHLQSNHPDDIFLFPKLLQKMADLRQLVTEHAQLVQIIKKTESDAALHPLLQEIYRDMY
In short: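 Cells plated at 2,000/well and held overnight at 37 C, 5% CO2, then compound added by pin tool for 6 hr; after PathHunter detection reagent and 60 min at room temperature, chemiluminescence from enzyme complementation was read.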

[12] = qHTS assay for small molecule agonists of the antioxidant response element (ARE) signaling pathway measured by Nrf2-dependant transcriptional activity (AID 720636; active = well fitted curve in the direction sought with a large enough effect in the repeat runs; an effect the other way counts as inactive or inconclusive;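 note: HepG2 cells with an ARE-driven luciferase reporter; % of control where 0% means no effect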)
In short: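 First, ARE-luc HepG2 cells attached for 6 hr at 37 C in 1% dialyzed FBS medium. Next, compound or DMSO was added and incubated 16 hr. Finally, ONE-Glo reagent was added and luminescence measured after 30 min.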

[13] = qHTS assay for small molecule agonists of the antioxidant response element (ARE) signaling pathway measured by Nrf2-dependant transcriptional activity - cell viability counter screen (AID 720653; active = well fitted curve in the direction sought with a large enough effect in the repeat runs; an effect the other way counts as inactive or inconclusive; note: % is set by controls: 0 for no effect and ±100 for the full control effect); conditions: ARE-bla HepG2 viability, CellTiter-Glo ATP luminescence, 16 h; stronger effect = lower value
In short: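 ARE-bla HepG2 cells (2,000/well) rested 5 hrs at 37C/5% CO2, then exposed to compounds in DMSO for 16 hrs. Viability was read in the same wells as intracellular ATP by luminescence, 30 min at room temperature after reagent addition.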

[14] = qHTS assay for cell viability of HEK293 cells (AID 743288); conditions: ATP luminescence (CellTiter-Glo), 18 h, stronger effect = lower value; note: % is set by controls: 0 for no effect and ±100 for the full control effect; nearly all actives have a fitted effect of over 50% in size
In short: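 Total intracellular ATP, measured with a luciferase-coupled reagent, indicates the number of viable HEK293 cells. Exposure to test chemicals lasts 18 h at 37 C in 1,536-well format at 2,000 cells/well.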

[15] = qHTS assay for cell viability of the p53RE-bla HCT-116 cell line (AID 743292); note: % is set by controls: 0 for no effect and ±100 for the full control effect; nearly all actives have a fitted effect of over 55% in size
In short: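 Quantitative high-throughput format: compounds in DMSO were pinned onto p53RE-bla HCT-116 cells (4,000/well) and incubated 16 h at 37 C. Total intracellular ATP, read by CellTiter-Glo luminescence, reflects viable cell number.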

[16] = target: Nuclear receptor ROR-gamma (Homo sapiens) (UniProt P51449); test: qHTS assay for small molecule antagonists of the retinoid-related orphan receptor gamma (ROR-gamma) signaling pathway (AID 651802);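 note: luciferase reporter luminescence driven by ROR response element; % is set by controls: 0 for no effect and ±100 for the full control effect; nearly all actives have a fitted effect of over 60% in size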
Nuclear receptor ROR-gamma (Homo sapiens), sequence (P51449 whole entry, looked up): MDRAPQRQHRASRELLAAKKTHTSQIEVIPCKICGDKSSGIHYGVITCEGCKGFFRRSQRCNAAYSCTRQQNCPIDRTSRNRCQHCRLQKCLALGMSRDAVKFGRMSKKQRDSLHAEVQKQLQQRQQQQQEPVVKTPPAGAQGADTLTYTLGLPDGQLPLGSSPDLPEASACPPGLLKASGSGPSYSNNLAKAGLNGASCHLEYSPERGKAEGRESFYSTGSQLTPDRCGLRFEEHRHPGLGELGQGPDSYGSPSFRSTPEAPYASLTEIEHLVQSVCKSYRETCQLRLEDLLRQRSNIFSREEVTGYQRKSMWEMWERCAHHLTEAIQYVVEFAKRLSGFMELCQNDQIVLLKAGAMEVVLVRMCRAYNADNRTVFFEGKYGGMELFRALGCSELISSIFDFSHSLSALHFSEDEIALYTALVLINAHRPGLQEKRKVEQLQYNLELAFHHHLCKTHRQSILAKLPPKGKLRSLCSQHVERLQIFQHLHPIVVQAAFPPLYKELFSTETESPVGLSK
In short: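 CHO cells with TET-inducible ROR-gamma and RORE-luciferase reporter, dosed then doxycycline-induced. After 16 h at 37C, One-Glo luminescence read; decreased signal indicates antagonism.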

[17] = qHTS assay for small molecule antagonists of the retinoid-related orphan receptor gamma (ROR-gamma) signaling pathway - cell viability counter screen (AID 720652; active = well fitted curve in the direction sought with a large enough effect in the repeat runs; an effect the other way counts as inactive or inconclusive;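 note: compound exposure lasted 16 hr before ATP read; % is set by controls: 0 for no effect and ±100 for the full control effect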)
In short: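 CHO cells carrying TET-inducible ROR and RORE-luciferase reporter, plated 5 hr, then dosed with compound plus doxycycline. After 16 hr at 37 C, viability read as intracellular ATP by CellTiter-Glo luminescence.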

COc1ccc(-c2cc(=O)c3c(O)cc(O[C@@H]4O[C@H](CO[C@@H]5O[C@@H](C)[C@H](O)[C@@H](O)[C@H]5O)[C@@H](O)[C@H](O)[C@H]4O)cc3o2)cc1O
active: Potency [1] 18.9 µM
inactive: max response [2] -2.29% | outcome [3] | outcome [4] | outcome [5]

CN1CCN(C(=O)C2CCCCC2)CC1
inactive: max response [2] 11.1% | outcome [3] | outcome [4] | outcome [5]

COc1ccccc1OC(=O)Oc1ccccc1OC
inactive: max response [2] 1.99% | outcome [3] | outcome [4] | outcome [5]

COc1ccc(NS(=O)(=O)c2ccc(N)cc2)nn1
101%: parasite growth remaining, % of DMSO control (lower = more inhibition) [7]
103%: parasite growth, % of DMSO control [6]
inactive: max response [2] 10.4% | outcome [3] | outcome [4] | outcome [5] | outcome [10]
141%: parasite growth, % of control (lower = inhibition) [8]
62.1%: growth, % of control [9]

O=C(O)Cn1c(C(=O)Nc2nc(-c3ccccc3Cl)cs2)cc2ccccc21
inactive: max response [2] 1.71% | outcome [3] | outcome [4] | outcome [5]

O=C(OOC(=O)c1ccccc1)c1ccccc1
inactive: max response [11] -3.46% | outcome [12] | max response [13] -11.2% | max response [2] -8.14% | max response [14] -11.7% | outcome [15] | outcome [3] | outcome [4] | outcome [5]

OC(CCN1CCCC1)(c1ccccc1)C1CCCCC1 (stereo unspecified)
inactive: max response [2] 3.62% | outcome [3] | outcome [4] | outcome [5]

O=C(CCBr)N1CCN(C(=O)CCBr)CC1
inactive: max response [2] -1.41% | outcome [3] | outcome [4] | outcome [5]

CC(=O)NCc1c(I)c(NC(C)=O)c(I)c(C(=O)O)c1I
inactive: max response [2] 12.1% | outcome [3] | outcome [4] | outcome [5]

O=S1(=O)OC(c2ccc(O)cc2)(c2ccc(O)cc2)c2ccccc21
inactive: max response [2] 21.8% | outcome [3] | outcome [4] | outcome [5]

Cc1ccc2c(c1)c1c3n2CCNC3CCC1 (stereo unspecified)
inactive: max response [2] 5.73% | outcome [3] | outcome [4] | outcome [5]

CCCCCCCC(=O)OCC(COC(=O)CCCCCCC)OC(=O)CCCCCCC
inactive: max response [11] 4.51% | outcome [16] | outcome [12] | outcome [17] | max response [13] 1.9% | max response [2] 1.43% | max response [14] -8.85% | outcome [15] | outcome [3] | outcome [4] | outcome [5]
